KDM5B inhibitor – inhibitors of human KDM5B histone demethylase; Q9UGL1; 2.6% of 220,000 active; KDM5B demethylase, FDH-coupled NADH fluorescence (FDH is formaldehyde dehydrogenase); AID 1347165; Potency, µM (titrated, usually from 57.7 µM), actives largely listed as inhibitors; active means well fitted inhibition curve with a large enough effect; further: nearly all actives have a fitted effect of over 70% in size
Target sequence (Q9UGL1 whole entry, looked up): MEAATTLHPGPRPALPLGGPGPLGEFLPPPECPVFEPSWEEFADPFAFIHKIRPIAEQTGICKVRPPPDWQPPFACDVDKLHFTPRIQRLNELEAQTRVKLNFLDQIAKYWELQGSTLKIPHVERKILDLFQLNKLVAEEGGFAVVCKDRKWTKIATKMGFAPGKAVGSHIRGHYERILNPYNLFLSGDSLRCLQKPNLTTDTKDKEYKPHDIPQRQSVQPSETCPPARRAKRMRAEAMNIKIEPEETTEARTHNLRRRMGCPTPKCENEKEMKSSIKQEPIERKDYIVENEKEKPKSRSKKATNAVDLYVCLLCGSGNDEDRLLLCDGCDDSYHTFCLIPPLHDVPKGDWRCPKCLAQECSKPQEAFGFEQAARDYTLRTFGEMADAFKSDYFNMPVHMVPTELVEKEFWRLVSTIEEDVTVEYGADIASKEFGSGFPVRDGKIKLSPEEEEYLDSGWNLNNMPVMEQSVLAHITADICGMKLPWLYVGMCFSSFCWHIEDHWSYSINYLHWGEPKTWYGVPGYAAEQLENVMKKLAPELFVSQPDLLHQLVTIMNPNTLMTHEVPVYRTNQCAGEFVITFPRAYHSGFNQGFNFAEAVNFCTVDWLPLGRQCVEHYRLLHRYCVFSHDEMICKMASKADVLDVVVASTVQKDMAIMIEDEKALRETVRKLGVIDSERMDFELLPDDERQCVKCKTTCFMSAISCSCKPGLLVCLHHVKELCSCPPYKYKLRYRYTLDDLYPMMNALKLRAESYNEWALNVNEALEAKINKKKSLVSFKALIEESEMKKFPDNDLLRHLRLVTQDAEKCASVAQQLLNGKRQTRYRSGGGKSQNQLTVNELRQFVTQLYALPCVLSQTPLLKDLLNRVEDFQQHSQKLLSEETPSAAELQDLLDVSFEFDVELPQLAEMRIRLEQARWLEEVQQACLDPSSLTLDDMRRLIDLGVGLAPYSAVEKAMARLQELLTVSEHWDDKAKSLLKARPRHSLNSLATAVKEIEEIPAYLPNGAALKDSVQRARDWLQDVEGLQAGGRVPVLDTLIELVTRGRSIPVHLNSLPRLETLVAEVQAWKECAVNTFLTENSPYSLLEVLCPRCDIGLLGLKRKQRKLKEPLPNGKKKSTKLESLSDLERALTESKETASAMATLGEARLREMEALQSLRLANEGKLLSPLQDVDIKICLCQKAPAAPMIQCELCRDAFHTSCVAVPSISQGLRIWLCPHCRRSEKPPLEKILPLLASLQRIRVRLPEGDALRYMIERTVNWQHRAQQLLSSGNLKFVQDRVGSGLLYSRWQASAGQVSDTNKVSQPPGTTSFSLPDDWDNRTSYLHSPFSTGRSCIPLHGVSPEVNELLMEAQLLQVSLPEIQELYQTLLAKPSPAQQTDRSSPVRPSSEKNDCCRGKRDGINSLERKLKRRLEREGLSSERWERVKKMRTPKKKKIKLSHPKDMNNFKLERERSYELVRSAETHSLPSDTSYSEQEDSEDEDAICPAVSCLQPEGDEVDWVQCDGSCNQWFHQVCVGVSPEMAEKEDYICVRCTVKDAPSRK
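Compound dilutions met 200 nM (final) KDM5BΔAP for 10 min at room temperature before substrate addition. The substrate mix held 12.5 µM H3K4me3 with cofactors 25 µM α-ketoglutarate and 50 µM Fe²⁺. NADH signal gain over 30 min defined activity.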
Each line names hits and unclear results; the compound was inactive in the other large screens. The entries come from a sample that favours hits as a whole.

CONC(=O)c1cccc(C#N)c1	none
C[N+](C)(CC(=O)O)C[Si](C)(C)C	none
COc1ccccc1N1CCN(C(=O)Cn2ncc3ccsc3c2=O)CC1	none
COc1ccc(NC(=O)c2ccc3c(c2)OCC(=O)N(C)C3)c(F)c1	none
O=C(Nc1nc(-c2ccccc2)cs1)C1CC(=O)N(c2ccccc2F)C1 (centres undefined)	none
COc1ccc(C(=O)N2CC(C(=O)NCCc3ccccc3)CC(c3ccccc3)C2)cc1OC (centres undefined)	none
CN(C)C[C@@H]1CN(C)C[C@H]1NC(=O)c1cnccn1	none
O=C1CCN(S(=O)(=O)c2cccc(F)c2)CCCCCCN1	none
c1cncc(COC2CCN(c3ncncn3)CC2)c1	none
O=C(CCSc1nc(Cl)nc2nc[nH]c12)NCc1cccc(Cl)c1	none
Cc1ccc(OCC(=O)N2CCN(S(=O)(=O)c3cccs3)CC2)cc1	none
CCCn1c(C)cc(C(=O)COC(=O)c2nn(CCC)c(=O)c3ccccc23)c1C	none
CSc1ncc(Cl)c(C(=O)Nc2ccc(C)c(C)c2)n1	none
Brc1ccc(-c2ccnc3nc(-c4cccs4)nn23)cc1	KDM5B inhibitor 7.94µM
Cc1ncc(CO)c(CN2CCCCC23Cc2ccccc2CNC3=O)c1O (centres undefined)	none
CC(C)(C)n1cc(-c2cc(C(=O)N3C[C@H]4CC[C@H]3C4)c3ccccc3n2)cn1	KDM5B inhibitor 32µM
C[C@]1(O)CCN(Cc2ccc(-c3ccccc3C#N)o2)C[C@@H]1O	KDM5B inhibitor 25.1µM
Cc1ccc2c(CN(C)CCOc3ccccc3F)cc(=O)oc2c1C	none
O=C(NCc1c[nH]c2ncccc12)c1ccc(C(F)(F)F)cc1	none
O=C(NC1CC(=O)N(c2cccc(F)c2)C1)C1CCCCC1 (centres undefined)	none
Cc1cccc(-c2nnc(SCC(=O)Nc3cc(F)ccc3C)n2N)c1	none
Cc1ccc(SCc2nc(-c3ccc(C(=O)NCc4cccnc4)cc3)oc2C)cc1	none
CC(C)C[C@@H](C(=O)NC1CCN(Cc2ccccc2)CC1)N1Cc2ccccc2C1=O	none
CCOc1ccccc1CN1CCC2(CCN([S+](=O)([O-])c3c(C)noc3C)CC2)Oc2ccccc21	none
CCc1noc(-c2cn(C3CCN(C(=O)c4cccc(NC(C)=O)c4)CC3)nn2)n1	none
O=C(NCc1ccc(C(F)(F)F)cc1)[C@@H]1Cc2nc[nH]c2CN1Cc1ccc([N+](=O)[O-])cc1	none
Cc1ccc(C2(O)CCN(CC(c3ccccc3)c3ccccc3)CC2)nc1	none
O=C(CC1C(=O)NCCN1C(=O)CN1CCN(Cc2ccccc2)CC1)Nc1cccc(Cl)c1 (centres undefined)	none
CN(C)C[C@@H]1CN(C)C[C@H]1NC(=O)Cc1cccc(Cl)c1	none
COc1ccc(C)cc1NS(=O)(=O)c1cc(-c2c(C)nn3c2NC(=O)CCC3=O)ccc1OC	none
Cc1cccc(S(=O)(=O)N2CCC(n3c(CC(C)C)nc4cccnc43)CC2)c1	none
CCOC(=O)N1CCN(c2nc(C)c3c(n2)CC(/C=C/c2ccccc2)CC3=O)CC1 (centres undefined)	none
COc1ccc2c(c1)cc(C(=O)Nc1ccccc1OC)n2C	none
Oc1ccccc1OCCOCCOCCOc1ccccc1O	none
Cc1cccc(C2CCCN2C(=O)Nc2ccc(C)c(C)c2)c1 (centres undefined)	none
COc1cc(NC(=O)Cn2c(=O)n(CC3CCCO3)c(=O)c3ccccc32)cc(OC)c1 (centres undefined)	none
Cc1ccc(C2Cn3cnc(C(=O)N4CCC(C(=O)NCCC5=CCCCC5)CC4)c3CO2)cc1 (centres undefined)	none
COc1ccc2c(c1)c(CN1CCCC(c3nc(C(C)C)no3)CCNC(=O)CC1)cn2C(C)C (centres undefined)	none
COc1cccc(CCC(=O)N2CCC(c3nc(C4CCOCC4)no3)CC2)c1	none
CCc1ccc(C2=C(C)C(N3CCC(C(=O)Nc4ccc(OC)c(OC)c4)CC3)=NS2(=O)=O)cc1	none
CCOc1ncccc1CNC(=O)c1cc2cc(C)ccc2nc1C	none
O=C(CC[C@@H]1CNC(=O)[C@@H]2C[C@H](NCc3ccccn3)CN12)NCc1ccccc1	KDM5B inhibitor 25µM
CC(NC(=O)CSc1ccc2c(c1)OCCCO2)c1cccc2ccccc12 (centres undefined)	none
Nc1cccc(C(=O)NCC2CCN(Cc3cc(F)cc(F)c3)C2)c1 (centres undefined)	KDM5B inhibitor 28.2µM
COc1ccc(NC(=O)C2CCN(c3cnccn3)CC2)cc1OC	none
Cc1cc(C)c(OCC(=O)Nc2ccc3oc(=O)ccc3c2)c(C)c1	none
O=C(Nc1ccc(Cl)cc1Cl)c1ccc2cncn2c1	KDM5B inhibitor 28µM
COCCNC(=O)c1ccc2c(c1)N(C)C(CC(=O)NC1CCOCC1)CO2 (centres undefined)	KDM5B inhibitor 32µM
CCOC(=O)c1c(C)n(CC(=O)OC)c2ccc(O)cc12	none
COc1cccc(-c2nc3cnccn3c2NCCC(=O)NC2CCCCCC2)c1	KDM5B inhibitor 28.2µM
Cn1cc(CN2CCNc3cc(Nc4ccccc4)ncc3C2)cn1	none
CC1CCCN(c2nnc(NC(=O)Nc3ccc(F)c(Cl)c3)s2)C1 (centres undefined)	none
O=C(NCC1CCN(c2cc(-c3ccccc3)[nH]n2)CC1)c1ccc[nH]c1=O	KDM5B inhibitor 32µM
COc1ccccc1-c1cc(-c2cccs2)nc2c(C)noc12	KDM5B inhibitor 35.5µM
Cc1cccc(-c2nc3cnccn3c2NCCC(=O)N2CCCCC2)c1	KDM5B inhibitor 28.2µM
Cc1nn2c(c1-c1ccccc1C(C)C)N(Cc1ccc(C(=O)O)cc1)CCC2	none
COC(=O)COc1ccc2c(=O)c(Oc3cc(C)ccc3C)coc2c1	none
Cc1cccc(/C=C/C(=O)N(Cc2ccco2)C2CC2)c1	none
CCCCCCC/C=N/NC(=O)c1ccccc1	none
Cc1ccc(CN(C(=O)c2ccc(F)cc2)c2ccccn2)o1	none
COc1ccc2c(c1)CCN=C2C[C@H]1CN(C(=O)CC(C)(C)C)CC[C@H]1CC(=O)O	KDM5B inhibitor 28µM
CCNc1ncc(C(=O)N[C@H](c2cccs2)C2CC(O)C2)cn1 (some centres undefined)	KDM5B inhibitor 22µM
Cc1ccc([S+](=O)([O-])N2CCc3nc(-c4ccc(Cl)cc4)nc(-c4ccccc4)c3C2)cc1	none
O=C(NCC1CC1)c1cccc(OC2CN(Cc3cccc(F)c3)C2)c1	none
COc1ccccc1-c1[nH]nc2ncc(CN(C)Cc3ccccc3)nc12	none
CN1CC(=O)N(C2CCNCC2)Cc2c(NCCCc3ccccc3)ncnc21	none
Cc1ccn(CCC(=O)N[C@@H]2COCC[C@@H]2Oc2cccc(F)c2)n1	none
O=C(Cc1ccccc1F)N(Cc1ccco1)C1CC1	none
CN(C)S(=O)(=O)c1ccc(Cl)c(NC(=O)COC(=O)c2nn(C)c(=O)c3ccccc23)c1	none
Cc1cnc(C(=O)Oc2ccc(Cl)cc2Cl)cn1	none
CCCCCn1nc(C(=O)N2CCCC(c3nc4ccccc4s3)C2)c2ccccc2c1=O (centres undefined)	none
CC(C)NC(=O)c1cc(C(C)(C)C)c2cccn2n1	none
Cc1ccc(-c2noc([C@@H]3C[C@H](NS(=O)(=O)Cc4ccccc4)CN3C)n2)cc1	none
COc1ccc(-c2noc(-c3ccc(S(=O)(=O)N4CCOCC4)o3)n2)cc1	none
COc1ccccc1CNC(=O)c1cc2c(N(C)Cc3ccccc3)nc(C)cn2n1	KDM5B inhibitor 14µM
CN(C)CCNC(=O)c1cc2cn(C3CC3)cc2s1	KDM5B inhibitor 13µM
CCOC(=O)/C(C#N)=C\c1cc2ccc(C)cc2nc1N1CCCCC1	none
C=C(C)COc1ccc2c(C)c(CC(=O)Nc3ccc4c(c3)OCO4)c(=O)oc2c1	none
Cc1ccc(C)c(-n2nnc(C(=O)NC3CCS(=O)(=O)C3)c2C)c1 (centres undefined)	none
CC(=O)Nc1ccc(-c2ccc(=O)n3c2[C@@H]2C[C@@H](CN(S(=O)(=O)c4ccc(F)cc4)C2)C3)cc1	none
COCC1CN(C)CC12CCN(Cc1ccc(F)c(Cl)c1)CC2 (centres undefined)	KDM5B inhibitor 28.2µM
COCCN1CCNc2cc(Nc3cccc(N(C)C)c3)ncc2C1	KDM5B inhibitor 35µM

Bioassay records deposited in PubChem BioAssay by National Center for Advancing Translational Sciences (NCATS).
